Screening results as filed in PubChem BioAssay.
A selection follows.
aSyn UTR act: Activators working through SNCA 5'UTR binding (MLPCN); alpha-synuclein 5'UTR reporter, activators screen; 7.1% of 300,000 active; activity score, % (tested at 7.5 µM), hits read low; in the data active = activity score below about -60%
Numbers without * were called inactive.

SMILES	aSyn UTR act
COc1ccc(NC(=O)/C=C/c2ccc(F)cc2)cn1	-114*
Cn1c(=O)c2nc(-c3ccccc3)oc2c2ccccc21	-69*
COc1ccc(Nc2oc(-c3ccc(Cl)cc3)nc2C#N)cc1	-77*
CSc1ccc(C2NC(=O)c3ccccc3N2)cc1 (stereo not drawn)	-126*
COc1ccc(CNC(=O)c2ccc(C(C)C)cc2)cc1	-181*
Cc1ccc2nc(-c3ccc(NC(=O)CSc4nc(N)cc(=O)[nH]4)cc3)sc2c1	-177*
COc1ccc2nc(SCC(=O)Nc3ccc4sc(C)nc4c3)c(C#N)cc2c1	-148*
CC(C)(C)c1ccc(C(=O)N2CCCC2)s1	-64*
c1ccc2oc(NC3=NCN(C4CCCCC4)CN3)nc2c1	-174*
N/C(=N\OC(=O)CCCc1ccccc1)c1ccccn1	-69*
CC(=O)Nc1ccc(-c2cn3ccsc3n2)cc1	-71*
COc1cc(/C=N\Nc2nc3ccccc3o2)cc(OC)c1OC	-186*
O=C(NCCc1ccc(F)cc1)c1coc(=O)c(Br)c1	-64*
Oc1ccccc1C1CC(c2cccs2)=NC(c2cccc(Br)c2)N1 (stereo not drawn)	-87*
CC(=O)O/N=C(\N)c1ccc(-c2csnn2)cc1	-128*
CS(=O)(=O)c1nc(-c2ccccc2)cc(C(F)(F)F)n1	-111*
COc1cc(-c2ccccc2)nc(N)n1	-117*
c1ccc(-c2nc3ccccc3o2)nc1	-70*
CCOc1ccc(C(=O)O/N=C(\N)c2ccccn2)cc1	62
O=C(O)c1ccc(N/N=C/C=C/c2ccccc2)cc1	-125*
CC(C)Nc1ccc(Nc2ccnc3cc4ccccc4cc23)cc1	99
O=C(Nc1ccccc1F)c1ccc(Cn2cc(Cl)cn2)cc1	-84*
COc1ccc(C(C(=O)NC2CCCCC2)N(C(=O)CCl)c2cccc(Cl)c2)cc1 (stereo not drawn)	-74*
O=C(Nc1ccccc1)Nc1scc2c1c(=O)oc1ccccc12	-123*
Cc1ccc(NC(=S)Nc2cccc3cnccc23)cc1	-102*
SMILES	aSyn UTR act
COc1ccccc1-c1cc(C(=O)Nc2ccc(F)cc2F)no1	-155*
CN(C(=O)C1CCOC1)c1nnc(-c2ccccn2)s1 (stereo not drawn)	-67*
COc1ccc(C2=NN3C(C2)c2ccccc2OC32C(=O)N(C)c3ccccc32)cc1 (stereo not drawn)	-131*
COc1ccc(C(=O)/C=C/C(=O)N(CC(=O)NCCC(C)C)Cc2cccs2)c(O)c1	61
O=[N+]([O-])c1nn(-c2ccc3c(c2)OCCO3)n(O)c1=Nc1ccccc1	80
O=C(Nc1cnc2ccccn2c1=O)c1ccc(F)cc1	-92*
COc1ccc2nc(NC(=O)C3COc4ccccc4O3)sc2c1 (stereo not drawn)	-80*
CC(=O)c1cccc(NC(=O)c2noc3c2CCc2ccccc2-3)c1	-168*
O=c1cccccc1NN=C1CCCCCC1	-140*
COc1ccc(N2Nc3n[nH]c(N)c3N2)cc1	-73*
O=C(Nc1cccc(-c2nnc(-c3ccccc3)o2)c1)C1CC1	-89*
O=C(N/N=C/c1ccccc1O)C1CC(=O)N(c2ccc(Cl)cc2)C1 (stereo not drawn)	83
O=C(N/N=C1\CCCCc2ccccc21)c1ccccn1	-92*
Cc1cc(C)nc(NC(=O)Nc2ccc(F)cc2F)n1	-112*
Cc1ccc(CNc2nc3ccccc3s2)s1	78
Cc1nc2cc(NC(=O)N3CCC(c4ccccc4)C3)ccc2n1C (stereo not drawn)	-104*
NC(=O)c1cnn(-c2cc(Oc3ccccc3)ncn2)c1N	-66*
C=CCn1cccc(C(=O)Nc2ccc(C)c(Cl)c2)c1=O	-140*
Cc1ccc(-n2ncc3c(NCc4ccccc4)ncnc32)cc1	-189*
O=C(/C=C/c1ccccc1)NC(=O)c1ccccc1O	-157*
CCCOc1ccc(/C(O)=C2/C(=O)C(=O)N(CCCn3ccnc3)C2c2ccco2)cc1 (stereo not drawn)	-68*
CN(C)c1ccc(NC(=O)Nc2ccc3c(c2)nnn3C)cc1	-109*
CC1CCC(C(C)C)C(OC(=O)Cn2c(-c3ccc(Cl)cc3)[n+](C)c3ccccc32)C1 (stereo not drawn)	61
O=C(NCC(O)c1ccccc1)c1ccc(Cl)c(S(=O)(=O)N2CCCC2)c1 (stereo not drawn)	-96*
C/C(=C\C(=O)c1ccccc1)Nc1ccc2c(c1)OCO2	-115*
SMILES	aSyn UTR act
Cn1c(CCNC(=O)c2ccco2)nc2cc(NC(=O)c3ccco3)ccc21	-144*
Cc1ccc(N2CSC3=C(C#N)C(c4cccs4)CC(=O)N3C2)cc1 (stereo not drawn)	-131*
CCOc1ccc(/C=N/Nc2nc(C)cs2)c(O)c1	-260*
C=CCOC(=O)c1c(C)nc2cc3c(cc2c1C)OCO3	-101*
Cc1ccc(C(=O)NCc2ccccn2)c(Cl)c1	-92*
Cc1cc(C(=O)N/N=C/c2cc(Br)ccc2OC(=O)c2ccc(Br)cc2)n[nH]1	84
CCOC(=O)C1CCN(C(=O)/C=C/c2ccccc2)CC1	-139*
O=C(Nc1ccc2c(c1)OCO2)Nc1ccc(F)cc1F	-138*
O=[N+]([O-])c1ccccc1CSc1nc2ccccc2o1	-193*
O=[N+]([O-])c1ccc2nc(-c3ccccc3)[nH]c2c1	-121*
CC(=O)O[C@H]1C(=O)[C@@]2(C)C([C@H](OC(=O)c3ccccc3)[C@]3(O)C[C@H](OC(=O)[C@H](O)[C@@H](NC(=O)c4ccccc4)c4ccccc4)C(C)=C1C3(C)C)[C@]1(OC(C)=O)CO[C@@H]1C[C@H]2O (stereo partly drawn)	102
Cn1c(O)c(C=Nc2ccc(Br)cc2)sc1=O	-173*
COc1ccc(N2C(=O)CC(Sc3nc(C)cc(C)c3C#N)C2=O)cc1 (stereo not drawn)	-87*
Cc1c(Cl)cnc(NC(=O)COC(=O)c2ccc3ncsc3c2)c1Cl	67
Cc1cc2ncc(-c3ncc(C(F)(F)F)cc3Cl)cn2n1	65
O=C(O)CCCN1C(=O)/C(=C\c2ccco2)SC1=S	-141*
CCC(=O)Nc1nc2ccc3sc(C)nc3c2s1	-86*
O=C(c1ccccc1)c1cccc(NC(=O)c2ccco2)c1	-120*
CCOc1ccc(NC(=O)COc2ccccc2)c([N+](=O)[O-])c1	-218*
O=S(=O)(Nc1ccc(-c2cn3ccsc3n2)cc1)c1ccc2c(c1)OCCO2	-67*
O=c1oc2ccccc2cc1-c1csc(Nc2nc3ccc(F)cc3s2)n1	-115*
CCOc1cc(C2NN=C(c3ccccc3)S2)ccc1OCc1ccc(F)cc1 (stereo not drawn)	-129*
COc1ccc(-c2nc(C#N)c(NCC3CCCO3)o2)cc1OC (stereo not drawn)	-74*
CCC1CCCCN1C(=O)CCCOc1ccccc1 (stereo not drawn)	-113*
N/C(=N\N=C\c1ccc(O)cc1)c1nonc1N	-182*
SMILES	aSyn UTR act
CS(=O)(=O)c1ccc2nc(NC(=O)c3cc4ccccc4o3)sc2c1	-167*
C/C(NC(=O)c1cccs1)=C1\C(=O)C[C@@H]2[C@H]1C2(C)C	-118*
O=C(/C=C/c1ccccc1[N+](=O)[O-])NCCN1C(=O)S/C(=C\c2ccc(F)cc2)C1=O	-113*
COc1ccc(NC(=O)c2scc(S(=O)(=O)C(C)C)c2N)cc1	-193*
O=C(/C=C/c1ccc(Cl)c(Cl)c1)Nc1cccnc1	-102*
Cc1ccc2nc3c(nc2c1)-c1ccccc1C3=O	-65*
O=c1cc(-c2ccc(F)cc2)oc2ccccc12	-97*
COc1cc(NC2CCCCC2O)c2nc(-c3ccc(Cl)cc3)ccc2c1 (stereo not drawn)	-94*
CC(=O)NC(CC(=O)Nc1ccc2c(c1)OCCO2)c1ccccc1 (stereo not drawn)	-77*
CC(=O)c1cccc(OCc2cc(C(=O)N(C)Cc3cnccn3)no2)c1	-85*
O=C(NCCc1ccccc1)c1ccc(Cl)c(S(=O)(=O)N2CCCC2)c1	-67*
Cc1ccc(C(=O)NNC(=O)c2ccco2)cc1	-69*
Oc1sc(C=Nc2ccccc2)c2ccccc12	-254*
O=C(O)c1cc(N/N=C/c2c(O)ccc3ccccc23)ccc1Cl	-66*
Cc1cc(CN(C)C(=O)c2cc(COc3ccc(F)cc3Cl)on2)n[nH]1	-75*
